Hit rate of the full screen: of about 86,000 compounds, about 1,400 (1.6%) were called active. The full list was thinned out, with actives kept by preference. Unmarked numbers belong to inactive results. No stated cut-off is given here; in the data, active means inhibition above about 50%; inactive means the rest.
The compounds below were run against Estrogen receptor (Homo sapiens) (UniProt P03372) (assay: blockers of SRC-1 peptide recruitment to ERα – biochemical, TR-FRET, ERα LBD, estradiol-bound, primary screen (AID 629;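 further: 0% = receptor plus peptide control and 100% = peptide only without receptor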)). Details: TR-FRET ER-alpha LBD / SRC-1 peptide, at 25.6 µM, active compounds read high.
Chain of Estrogen receptor (Homo sapiens) (P03372 whole entry, looked up, the tested form may be a part): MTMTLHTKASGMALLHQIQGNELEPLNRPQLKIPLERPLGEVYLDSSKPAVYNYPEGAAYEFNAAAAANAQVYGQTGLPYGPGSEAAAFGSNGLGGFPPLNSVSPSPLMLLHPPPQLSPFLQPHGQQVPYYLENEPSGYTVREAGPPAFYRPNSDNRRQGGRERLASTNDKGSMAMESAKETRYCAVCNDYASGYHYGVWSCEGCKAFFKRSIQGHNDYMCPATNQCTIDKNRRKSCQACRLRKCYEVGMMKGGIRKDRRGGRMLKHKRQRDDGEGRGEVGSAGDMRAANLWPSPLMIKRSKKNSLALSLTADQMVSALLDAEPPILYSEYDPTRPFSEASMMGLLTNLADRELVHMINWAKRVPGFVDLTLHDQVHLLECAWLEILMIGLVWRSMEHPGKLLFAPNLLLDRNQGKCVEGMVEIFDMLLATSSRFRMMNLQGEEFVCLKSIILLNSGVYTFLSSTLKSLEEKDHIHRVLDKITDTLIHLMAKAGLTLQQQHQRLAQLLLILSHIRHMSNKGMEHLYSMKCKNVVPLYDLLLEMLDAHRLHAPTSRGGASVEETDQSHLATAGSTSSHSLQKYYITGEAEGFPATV
In the case of `COC(=O)c1[nH]c2ccccc2c1NC(=O)CN1CCCc2ccccc21`, the inhibition is reported as 66.9% [fluorescence artefact?] (active).
With `CCCCCCc1cc2cc(-c3nnc(-c4ccccc4)o3)c(=O)oc2cc1O` the inhibition was 53.5% (active).
`CCCCCN1CC(O)=C(c2nc(-c3ccc(Cl)cc3)cs2)C1=N` was tested, and the inhibition was 65.8% [fluorescence artefact?] (active).
`CC1(C)CCc2nc(SCc3ccccc3)c(C#N)cc2C1` gave an inhibition of -2.01%.
`Cc1nc(NC(=O)C2CCCCC2)sc1C` gave an inhibition of 0.45%.
Compound `Cc1ccc(C(=O)COc2cccc(NC(=O)c3ccco3)c2)cc1` has an inhibition of 6.84%.
For `COc1ccc(OC)c(NC(=O)c2cnn(-c3ccccc3Cl)c2NC(=O)c2ccco2)c1`, the inhibition was -3.16%.
`COc1ccccc1N1CCN(C(=O)c2cn(-c3ccccc3)nc2-c2cccnc2)CC1` was tested, and the inhibition was 0.39%.
`CCOc1ccc2cc(C#N)c(SCC(=O)OC)nc2c1` was tested, and the inhibition was 17.3%.
`COC(=O)c1ccccc1NC(=O)CN(Cc1ccc(Cl)cc1)S(C)(=O)=O` showed an inhibition of 5.73%.
With `CCOC(=O)c1ccccc1NS(=O)(=O)c1ccc(OC)cc1` the inhibition was -11.3%.
With `COc1ccc(C)c2sc(=NC(=O)c3ccc(C#N)cc3)n(C)c12` the inhibition was 79.7% [fluorescence artefact?] (active).
`CCc1nc(N2CCN(c3nc(C)cc(C)n3)CC2)c2oc3ccccc3c2n1` gave an inhibition of 49.1%.
With `CCOC(=O)c1c(NC(=O)c2ccc(Br)o2)sc2c1CCCC2` the inhibition was 7.77%.
For `COC(=O)c1cc(OC)ccc1-c1ccc(OC)cc1`, the inhibition was -2.99%.
With `CCC(c1nnnn1C(C)(C)C)N(Cc1cc2cccc(C)c2n2nnnc12)C1CCCC1` (centres undefined) the inhibition was -3.95%.
For `CCOC(=O)Cc1csc(NC(=O)CSc2nnc(-c3cccnc3)n2Cc2ccco2)n1`, the inhibition was -5.63%.
For `CCOc1cccc(-c2nn3c(-c4ccccn4)nnc3s2)c1`, the inhibition was 2.04%.
With `Cc1ccc(CN(C(=O)c2sc3ccccc3c2Cl)C2CCS(=O)(=O)C2)cc1` (centres undefined) the inhibition was 6.88%.
For `CN1CCc2c(sc3c2c(NCc2ccco2)nc2nnnn23)C1`, the inhibition was 84.9% [fluorescence artefact?] (active).
In the case of `CCOC(=O)c1ccc2c(c1)nc(SCC(=O)NC(C)C)n2CC`, the inhibition is reported as 26.4%.
In the case of `Cn1c(=NC(=O)c2cnccn2)sc2ccccc21`, the inhibition is reported as 56.8% [fluorescence artefact?] (active).
In the case of `Cc1cc(C)c(NC(=O)CN2CCOCCOCCOCCOCC2)c(C)c1`, the inhibition is reported as 3.92%.
`O=C1/C(=C/c2cccs2)CCc2ccccc21` gave an inhibition of 5.05%.
Compound `COc1ccc(-c2nnc(SCC(=O)c3ccco3)n2-c2ccccc2)cc1` has an inhibition of 11%.
In the case of `O=C(Cn1nnc(-c2ccc3c(c2)OCO3)n1)NCc1ccco1`, the inhibition is reported as 41.7%.
For `CCOC(=O)N1CCN(C(=O)c2n[nH]c(=O)c3ccccc23)CC1`, the inhibition was -4.02%.
Work on `CCOc1ccc2c(c1)C(c1ccc(C)cc1)=NNC(c1ccc(C)cc1)=N2` yielded an inhibition of -14.6%.
`CCCNC(=O)CN(Cc1ccccc1F)S(=O)(=O)c1ccc(C)cc1` showed an inhibition of 5.89%.
`CCOC(=O)N1CCN(C(=O)c2nn(-c3ccc(C)cc3)c(=O)c3c2c2ccccc2n3C)CC1` was tested, and the inhibition was 58.7% [fluorescence artefact?] (active).
`O=C(CSc1nnnn1-c1ccccc1)NCc1ccco1` gave an inhibition of 33.1%.
`CN(Cc1ccccc1)C(=O)COc1ccccc1` was tested, and the inhibition was 21%.
With `CCOc1cc(N2CCOCC2)c(OCC)cc1NC(=O)COc1cccc2cccnc12` the inhibition was 94.2% [fluorescence artefact?] (active).
For `Cc1ccc2[nH]c(=O)c(-c3nc4c(C)cccn4c3NCc3ccco3)cc2c1`, the inhibition was 92.7% [fluorescence artefact?] (active).
In the case of `N#CC(=C1CCCC1)c1nc(-c2ccc(Cl)cc2)cs1`, the inhibition is reported as -5.55%.
Compound `CCc1nnc(NC(=O)CSc2nc3ccccc3c(=O)n2CCCOC)s1` has an inhibition of 14.8%.
With `O=C(N/N=C\c1cccc(Br)c1)c1ccccc1-n1cccc1` the inhibition was -1.04%.
`CN(c1ccc(C(=O)NCc2ccccn2)cc1)S(C)(=O)=O` showed an inhibition of -0.26%.
`COC(=O)/C(NC(C)=O)=C(\C)c1ccc(Cl)cc1` was tested, and the inhibition was -8.11%.
`COc1ccc(C2CC(c3cccs3)=Nc3ccccc3S2)cc1OC` (centres undefined) showed an inhibition of 15.7%.
In the case of `C=CCc1ccc(OCCOc2cccc(/C=N/n3cnnc3)c2)c(OC)c1`, the inhibition is reported as -8.6%.
In the case of `O=c1nc2s/c(=C\c3ccco3)c(=O)n2nc1Cc1ccccc1`, the inhibition is reported as 28.7%.
Work on `Oc1ccc(-c2onc3ccc(Cl)cc23)cc1` yielded an inhibition of 2.22%.
Work on `CCOc1nc(-c2ccc(OC)cc2)ccc1-c1noc(-c2cc(OC)c(OC)c(OC)c2)n1` yielded an inhibition of 9.34%.
